Shown are actives, neighbours in structure and some others; about 14% of the full set was active somewhere.
USP17 block – human USP17-like deubiquitinase inhibition; AID 1645855; hit rate 6.5% among 47,000; purified USP17, Ub-rhodamine cleavage fluorescence, 3 h; inhibition, % at 50 µM
USP28 block – human USP28 deubiquitinase inhibition; Q96RU2; inhibition, % at 25 µM; AID 1645857; hit rate 3% among 47,000; purified USP28, Ub-rhodamine cleavage fluorescence, 30 min
USP10 block – human USP10 deubiquitinase inhibition. Q14694. purified USP10, Ub-rhodamine fluorescence, 60 min. inhibition, % at 20 µM. hit rate 1.1% among 47,000. AID 1645856
USP8 block – human USP8 deubiquitinase inhibition. P40818. purified USP8, Ub-rhodamine cleavage fluorescence, 30 min. inhibition, % at 20 µM. hit rate 4.2% among 47,000. AID 1645853
USP30 inh – blocks human USP30 ubiquitin-rhodamine cleavage; hit rate 5.3% among 47,000; inhibition, % at 25 µM; purified USP30, Ub-rhodamine cleavage fluorescence; AID 1645860; Q70CQ3
Target sequence (Q70CQ3 whole entry, looked up): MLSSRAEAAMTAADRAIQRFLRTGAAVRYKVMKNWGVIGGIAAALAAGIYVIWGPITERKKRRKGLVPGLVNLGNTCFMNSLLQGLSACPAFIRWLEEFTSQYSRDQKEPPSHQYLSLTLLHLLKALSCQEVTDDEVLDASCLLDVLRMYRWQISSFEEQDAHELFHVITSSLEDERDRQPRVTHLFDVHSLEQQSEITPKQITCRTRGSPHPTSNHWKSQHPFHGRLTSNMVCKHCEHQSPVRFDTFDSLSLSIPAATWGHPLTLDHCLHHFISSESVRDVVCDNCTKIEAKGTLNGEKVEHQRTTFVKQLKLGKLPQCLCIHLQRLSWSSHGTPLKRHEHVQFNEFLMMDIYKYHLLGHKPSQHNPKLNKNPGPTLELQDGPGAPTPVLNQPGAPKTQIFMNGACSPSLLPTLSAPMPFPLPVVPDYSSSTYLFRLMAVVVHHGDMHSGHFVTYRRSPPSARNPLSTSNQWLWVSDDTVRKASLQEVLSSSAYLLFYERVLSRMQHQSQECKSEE
Active calls of the source: *; i = inactive; · = no result given. Rule as the data show it: active = inhibition above about 30%; inactive = the rest.

SMILES	USP17 block	USP28 block	USP10 block	USP8 block	USP30 inh
CN(Cc1ccccc1)C(=O)Cn1c(=O)[nH]c2c(-c3ccccc3F)c[nH]c2c1=O	-45	-10	-3	11	-138
Cc1cc(C)cc(NC(=O)CN2C(=O)CC(c3ccccc3)Sc3ccccc32)c1 (configuration not stated)	27	33*	13	19	57*
CCc1ncc(-c2c[nH]c3ccccc23)o1	-24	-6	8	2	1
O=C(C1CCN(S(=O)(=O)c2ccc3ccccc3c2)CC1)N1CCc2ccccc21	9	13	5	13	20
C[C@@H](NC(=O)c1ccc2c(c1)OCCO2)c1nc2cc(-c3ccccc3F)ncn2n1	66*	47*	5	-6	78*
O=C(/C=C/c1ccccc1)N1CCN(C2=NS(=O)(=O)c3ccccc32)CC1	0	0	1	1	80*
O=C(Nc1ccc2c(c1)OCO2)c1ccc(N2CCCC2=O)cc1	50*	12	10	23	16
CCOC(=O)c1cnc(Nc2cccc(CC)c2)c2ccccc12	-4	-11	14	1	-30
COc1cc(CNc2ccc(N3CCOCC3)c(C(=O)O)c2)cc(Br)c1OCc1ccccc1F	-7	-21	2	-26	-5
COc1ccc(CCNC(=O)CCn2c(=O)c3ccccc3n(Cc3ccc(F)cc3)c2=O)cc1OC	46*	31*	12	20	43*
Cc1oc(-c2[nH]ncc2C(=O)N2CCCC2)cc1S(=O)(=O)N(C)C	0	1	1	-2	3
O=C(NCc1ccc2c(c1)OCO2)c1cc2c(s1)-c1ccccc1OC2	17	27	25	56*	57*
Cn1cnnc1-c1cccc(NC(=O)Nc2cccc3ccccc23)c1	42*	24	-2	70*	28
Cn1cc(-c2cnc3sc(NCCc4ccccn4)nn23)cn1	0	7	1	10	17
Cc1oc(-c2ccc(C(=O)NCC3COCCO3)cc2)nc1CN1CCc2ccccc21 (configuration not stated)	-9	57*	-8	-12	-51
Cc1ccccc1CNC(=O)c1nnc(C(=O)Nc2ccc(F)cc2)s1	11	19	9	6	39*
CC1CCN(C(=O)CN2CCC3(CCC2=O)NC(=O)c2ccccc2O3)CC1 (configuration not stated)	-14	-3	-1	-1	-4
COc1cc(CCC(=O)N(C)C(c2ccccc2)c2ccccc2)cc(OC)c1OC	5	4	3	1	0
O=C(Nc1sc2c(c1-c1nc3ccccc3[nH]1)CCCC2)c1ccncc1	17	-160	-6	31*	-174
Cc1ccc(NC(=O)c2c(O)c3cnn(C)c3[nH]c2=O)cc1C	6	-2	1	85*	-13
COc1ccc(CCNC(=O)c2cc(S(=O)(=O)N3CCOCC3)ccc2F)cc1OC	-10	-15	-4	-3	0
CCc1ccc(S(=O)(=O)Nc2ccc(-c3nnc(-c4ccccc4)o3)cc2)cc1	27	33*	47*	32*	32*
CC(C)CC(=O)Nc1ccc(-n2cnc(C(=O)N3CCOCC3)c2)nc1	0	·	0	0	·
CC(C)C1Nc2ccc(C(=O)NCc3ccccc3)cc2NC1=O (configuration not stated)	36*	0	6	0	-7
O=C(Nc1cccc(C(F)(F)F)c1)c1cc2c(s1)-c1ccccc1OC2	·	26	30	72*	70*
SMILES	USP17 block	USP28 block	USP10 block	USP8 block	USP30 inh
CCc1nnc(-c2nnc(NC3CCN(C)CC3)c3ccccc23)o1	12	17	1	3	32*
c1ccc(-c2nc(CSc3nnc(C4CC4)n3-c3ccccc3)cs2)cc1	6	2	2	-9	9
Nc1c2c(nc3cc(Cl)ccc13)CCCC2=O	23	-6	-2	45*	-13
Cc1ccc(S(=O)(=O)c2cnc(-c3ccccc3)nc2Oc2ccc(Cl)cc2C)cc1	12	9	4	20	24
CC(=C/C(=O)O)/C=C/[C@]1(O)[C@@]2(C)CO[C@]1(C)C[C@@H](O)C2	17	7	2	2	10
O=C(Nc1ccc(Cl)cc1)C1C2C=CC3(O2)C1C(=O)N(C1CC1)C3C(=O)NC1CCCCC1 (configuration not stated)	36*	4	0	14	4
CCC(C(=O)N1CCc2cc(OC)c(OC)cc2C1COc1ccccc1OC)c1ccccc1 (configuration not stated)	31*	4	5	59*	15
CCc1ccc(NC(=O)CSc2nc(-c3ccccc3C)nc3cc(=O)[nH]n23)cc1	-11	-6	24	8	-12
COc1ccccc1OC(C)C(=O)Nc1noc(-c2ccccc2)n1 (configuration not stated)	1	3	3	8	18
CCNc1nc(N2CCCCCC2)nc(-n2cnc(SC)n2)n1	11	20	2	5	30*
Cn1nc(-c2ccccc2)c(CO)c1SCc1ccc(Cl)cc1	16	3	1	13	22
Cc1ccc(CN2C[C@@H]3c4nc(N(C)C)ncc4CS(=O)(=O)[C@@H]3C2)cc1	-3	7	4	1	31*
CCc1cc(=O)n(CC(=O)Nc2ccc(F)c(F)c2)c(N2CCOCC2)n1	5	5	-2	7	-1
O=C(NCC1CC1)c1ccn(-c2ccc3ccc(-c4ccccc4)cn23)n1	-69	-60	-6	-20	-379
Cc1ccc(C)c(Nc2cc(C)nc3nc(-c4ccco4)nn23)c1	58*	14	-4	22	-15
COc1ccc(C(=O)N2CCC(c3nc(-c4ccccc4)no3)CC2)cc1	14	17	1	18	16
Cc1ccc(C)c(-c2cc3c(=O)n(Cc4noc(CN5CCCCC5)n4)ccn3n2)c1	-9	71*	-2	-10	-52
Cc1ccc(C(C)NC(=O)c2cccc(-c3cnc(N4CCCC4)nc3)c2)cc1 (configuration not stated)	11	-6	4	2	-10
O=C1NC(=O)/C(=C/c2ccc(OC(=O)c3ccc(Cl)cc3Cl)cc2)N1	38*	31*	45*	94*	62*
O=C(Nc1ccccc1)c1ccn(COc2ccccc2F)n1	-2	25	3	4	-5
COCCN(C1CCN(CCc2ccc(Cl)cc2)CC1)S(=O)(=O)c1cccc2cccnc12	-42	-199	-3	-9	i
COc1ccccc1N1CCN(C(=O)CCc2nc3c(C)nn(-c4ccccc4)c3n(C)c2=O)CC1	14	11	-2	12	16
COc1ccc(-c2ocnc2C(=O)Nc2ccc(C)c(F)c2)cc1	-2	·	2	-2	·
CC(C)(C)OC(=O)N1CCNC(c2ccc(-c3ccccc3)cc2)C1 (configuration not stated)	0	2	1	6	14
O=C(c1cccc2c1OCCO2)N1CCOCC1c1ccn[nH]1 (configuration not stated)	11	14	1	-1	33*
O=C(Cn1c(=O)n(CC2CCC(C(=O)NC3CCCC3)CC2)c(=O)c2ccccc21)NCCC1=CCCCC1 (configuration not stated)	50*	2	34*	24	40*

Screening data deposited in PubChem BioAssay by Buhrlage Lab, Dana-Farber Cancer Institute and Novartis Institutes for BioMedical Research (Cambridge, Mass).
